According to PubChem BioAssay (NCI):
This is part of a sample that, as a whole, favours compounds with a hit. Of some 83,000 tested, about 20% had one in any assay.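 How to read the values: 0–100, growth inhibition (40 = 60% inhibited); 0, no net growth; -100 to 0, cell death (-40 = 40% of starting cells died; -100 = all dead).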 Values without a mark were called inactive. Active and inactive are the calls of the source. The calls were made as follows: active = growth percent below 10; inactive = the rest.

Tests used:
Experiment in all cases: NCI-60 one-dose screen, 48 h (100 = growth as untreated, 0 = no growth, -100 = all killed)
Conditions in all cases: 10 µM unless noted
[1] = system: HT29 colon
[2] = system: SNB-75 CNS
[3] = system: SNB-19 CNS
[4] = system: U251 CNS
[5] = system: PC-3 prostate
[6] = system: UACC-62 melanoma
[7] = system: SK-MEL-2 melanoma
[8] = system: SK-MEL-28 melanoma
[9] = system: SK-MEL-5 melanoma
[10] = system: LOX IMVI melanoma

Question: Which results are given for `CSc1ccc2c(c1)N(C(=O)/C(C#N)=C/c1c[nH]c3ccccc13)c1ccccc1S2`?
Answer: growth [1]: 12.2%; growth [2]: 8.61% (active); growth [3]: 41%; growth [4]: 42.1%; growth [5]: 28.8%; growth [6]: 41.8%; growth [7]: 35.6%

Question: `Cc1cc(C(=O)Nc2sc3c(c2C(N)=O)CCC(=O)C3)ccc1OCCN1CCCCC1` was tested. Which growth [1] did it give?
Answer: Its growth is 96.2%.

Question: What about the growth [2] of the same molecule?
Answer: Its growth is 95.2%.

Question: And the growth [3]?
Answer: The growth was 102%.

Question: And the growth [4]?
Answer: The growth was 96.8%.

Question: What about the growth [5] of the same molecule?
Answer: The growth was 88.6%.

Question: What about the growth [6] of the same molecule?
Answer: The growth was 100%.

Question: And the growth [8]?
Answer: Its growth is 115%.

Question: What about the growth [7] of the same molecule?
Answer: Its growth is 106%.

Question: Which results are given for `O=C(N/N=C/c1ccc[nH]1)c1[nH]c2ccc(Br)cc2c1-c1ccccc1`?
Answer: growth [1]: 6.16% (active); growth [2]: 27.3%; growth [3]: 30.6%; growth [4]: 21.8%; growth [5]: 15.2%; growth [9]: -34.3% (active); growth [8]: 61.2%; growth [7]: 31.9%

Question: Which growth [1] does the source give for `COc1ccc(CNS(=O)(=O)/N=C2\NC(=O)NC2=C(Cl)Cl)cc1` here?
Answer: The growth was 8.17% (active).

Question: And the growth [2]?
Answer: Its growth is -23.1% (active).

Question: And the growth [3]?
Answer: The growth was 30%.

Question: What about the growth [4] of the same molecule?
Answer: The growth was 14.8%.

Question: And the growth [5]?
Answer: The growth was 28%.

Question: And the growth [6]?
Answer: Its growth is 27.4%.

Question: And the growth [8]?
Answer: The growth was 48.7%.

Question: And the growth [7]?
Answer: The growth was 29.1%.

Question: For `CC1=C(C)C(=O)C(Nc2ccccc2)=C(Cl)C1=O`, which growth [1] is on record?
Answer: The growth was 99.1%.

Question: And the growth [2]?
Answer: The growth was 65.4%.

Question: What about the growth [3] of the same molecule?
Answer: The growth was 88.8%.

Question: And the growth [4]?
Answer: Its growth is 84.3%.

Question: What about the growth [5] of the same molecule?
Answer: The growth was 73.9%.

Question: What about the growth [6] of the same molecule?
Answer: The growth was 90.3%.

Question: What about the growth [8] of the same molecule?
Answer: The growth was 106%.

Question: Which results are given for `CC1=C(C)C(=O)C(Nc2cccc(C(F)(F)F)c2)=C(Cl)C1=O`?
Answer: growth [1]: 103%; growth [2]: 66.5%; growth [3]: 92.4%; growth [4]: 79%; growth [5]: 64.4%; growth [6]: 80.2%

Question: How did the growth [1] turn out when `N[C@@H](Cc1cn(-c2c3ccccc3nc3ccccc23)nn1)C(=O)O` was run?
Answer: Its growth is 107%.

Question: And the growth [2]?
Answer: The growth was 96.7%.

Question: What about the growth [3] of the same molecule?
Answer: The growth was 93.2%.

Question: What about the growth [4] of the same molecule?
Answer: The growth was 103%.

Question: And the growth [5]?
Answer: The growth was 99.2%.

Question: What about the growth [9] of the same molecule?
Answer: The growth was 101%.

Question: What about the growth [8] of the same molecule?
Answer: Its growth is 100%.

Question: Which results are given for `Cc1sc2nc(NCc3ccccc3Cl)[nH]c(=O)c2c1C`?
Answer: growth [1]: 103%; growth [2]: 82.8%; growth [3]: 102%; growth [4]: 72.9%; growth [5]: 73.9%; growth [9]: 72.9%; growth [10]: 68.8%; growth [7]: 106%

Question: With `Cc1ccc2c(n1)C(=O)C(Cl)=C(Nc1cccc(C(C)C)c1)C2=O` as the molecule, how does the growth [1] read?
Answer: Its growth is 97%.

Question: What about the growth [2] of the same molecule?
Answer: Its growth is 68.6%.

Question: And the growth [3]?
Answer: The growth was 71.7%.

Question: What about the growth [4] of the same molecule?
Answer: The growth was 60.3%.

Question: What about the growth [5] of the same molecule?
Answer: Its growth is 57.9%.

Question: What about the growth [6] of the same molecule?
Answer: The growth was 87.1%.

Question: What about the growth [8] of the same molecule?
Answer: Its growth is 63.1%.

Question: What about the growth [7] of the same molecule?
Answer: Its growth is 47.2%.

Question: How did the growth [1] turn out when `O=C1NC(=C(Cl)Cl)/C(=N/S(=O)(=O)N2CCCCC2CC2(C(F)(F)F)N=N2)N1` (configuration not stated) was run?
Answer: Its growth is -25.7% (active).

Question: What about the growth [2] of the same molecule?
Answer: Its growth is 101%.

Question: And the growth [3]?
Answer: Its growth is 40.8%.

Question: What about the growth [4] of the same molecule?
Answer: Its growth is -1.13% (active).

Question: What about the growth [5] of the same molecule?
Answer: The growth was 60.5%.

Question: What about the growth [9] of the same molecule?
Answer: The growth was 95.3%.

Question: What about the growth [8] of the same molecule?
Answer: The growth was 7.84% (active).

Question: And the growth [7]?
Answer: Its growth is -4.45% (active).

Question: Which results are given for `COc1cc(/C=C/C(=O)c2ccc(C)cc2)ccc1Oc1nc(NCCO)nc(N2CCOCC2)n1`?
Answer: growth [1]: 19.4%; growth [2]: 93.7%; growth [3]: 44%; growth [4]: 34.6%; growth [5]: 30.6%; growth [9]: 43.7%; growth [8]: 76.6%; growth [7]: 99.9%

Question: How did the growth [1] turn out when `COc1ccc(Cc2nn(CC(=O)N/N=C/c3ccc(Cl)cc3)c(=O)c3c(C)noc23)cc1` was run?
Answer: The growth was 92.4%.

Question: And the growth [2]?
Answer: Its growth is -4.27% (active).

Question: What about the growth [3] of the same molecule?
Answer: The growth was 67.5%.

Question: And the growth [4]?
Answer: Its growth is 71.4%.

Question: What about the growth [5] of the same molecule?
Answer: The growth was 78.9%.

Question: What about the growth [6] of the same molecule?
Answer: Its growth is 99.2%.

Question: And the growth [8]?
Answer: The growth was 97.9%.

Question: What about the growth [7] of the same molecule?
Answer: The growth was 90.8%.

Question: What does the source list for `COc1cc2nc(-c3ccc(C)cc3)cc(OCCCNCC3CCCO3)c2cc1OC` (configuration not stated)?
Answer: growth [1]: 21.3%; growth [2]: 80.7%; growth [3]: 92.1%; growth [4]: 66.7%; growth [5]: 66.3%; growth [9]: 77.7%; growth [7]: 112%

Question: `N#Cc1ccc(C(=O)CSc2nc(Nc3ccc(S(N)(=O)=O)cc3)c3ccccc3n2)cc1` was tested. Which growth [1] did it give?
Answer: The growth was 112%.

Question: And the growth [2]?
Answer: Its growth is 107%.

Question: What about the growth [3] of the same molecule?
Answer: The growth was 100%.

Question: And the growth [5]?
Answer: The growth was 89.4%.

Question: What about the growth [9] of the same molecule?
Answer: Its growth is 102%.

Question: And the growth [6]?
Answer: Its growth is 99.4%.

Question: And the growth [8]?
Answer: Its growth is 109%.

Question: What about the growth [7] of the same molecule?
Answer: Its growth is 118%.

Question: `CCOC(=O)c1sc(NCC(=O)Nc2cccc([N+](=O)[O-])c2)c(C(=O)OCC)c1C` was tested. Which growth [1] did it give?
Answer: The growth was -42.7% (active).

Question: What about the growth [2] of the same molecule?
Answer: Its growth is -37.6% (active).

Question: And the growth [3]?
Answer: Its growth is -6.96% (active).

Question: And the growth [4]?
Answer: Its growth is -7.36% (active).

Question: What about the growth [5] of the same molecule?
Answer: The growth was -9.82% (active).

Question: What about the growth [8] of the same molecule?
Answer: Its growth is -30.9% (active).
